Results on 47 molecules are retold here after PubChem BioAssay AID1508642 (National Center for Advancing Translational Sciences (NCATS), 2021).

The whole screen tested about 43,000 compounds, of which about 200 (0.47%) were called active. About 12% were inconclusive and are not listed. This is one part of a sample in which actives are shown more often than they occur. A number with no mark means an inactive call. Calls come from the whole dose curve; as a rule, active = well fitted cell-killing curve with a large enough effect; inconclusive = small, poorly fitted or top-dose-only effect, or effect the other way; inactive = flat fitted curve, though single readings scatter.
% is set by controls: 0 for no effect and ±100 for the full control effect.

A short description of this test: Cell viability qHTS assay in S16 Pmp22-F2sN cells. Note: nearly all actives have a fitted effect of over 65% in size. To be noted: S16 Pmp22-F2sN Schwann cells (luciferase reporters placed in the Pmp22 gene) viability, CellTiter-Glo, 24 h; series mostly up to 57.5 µM; activity change, negative = cytotoxicity: at the top concentration. An excerpt:
Assay Provider: Jim Inglese Ph.D. National Center for Advancing Translational Science, National Institutes of Health, Rockville, MD CMT is a heterogeneous group of neurological disorders that affect approximately 1 in 2,500 people. In particular, the most common form of CMT, CMT1A is genetically linked to the duplication of the PMP22 gene which leads to Schwann cell overexpression, thus manifesting itself as a typical case of dose-sensitive diseases. To identify small molecule compounds that can mediate the expression of PMP22 we developed a phenotypic assay screening strategy by utilizing genome editing techniques to construct Schwann cell lines containing novel reporter technology to monitor the transcriptional or translational regulation of PMP22. For high sensitivity we use a bioluminescent reporter system embedded in the 3' UTR of the PMP22 gene (S16(c9) Pmp22-F2sN) to identify compounds that inhibit gene expression. […] We can further discriminate the effect of all transcriptionally active molecules on PMP22 translation or stability with an assay that incorporates a short NLuc peptide (HiBiT) at the C-terminus of expressed PMP22 (S16(f8) PMP22-HiBiT) allowing alpha complementation and luminescence detection of membrane-associated PMP22 protein. These assays were screened against the NCATS Sytravon Library Collection. Miniaturization of these assays to 1536-well plate format for quantitative high throughput screening (qHTS) yielded rich data sets immediately from the qHTS assay (S16(c9) Pmp22-F2sN), when compared with data from a cell viability assay (Cell TiterGlo) to identify compounds that decreased the output signals through cellular toxicity to streamline the selection process of actives for subsequent characterization using the HiBiT assay (S16(f8) PMP22-HiBiT).
Cell viability assay in S16 Pmp22-F2sN cells PROTOCOL TABLE (format as described by Inglese J, Shamu CE and Guy RK. 2007) SEQUENCE No. (e.g., 1, 2, 3, etc.); […] (e.g., Cells, Incubation, Reagent, etc.); VALUE and DESCRIPTION. 1. Cells. Add 500-1,000 cells in 4 uL in growth media (DMEM High Glucose, No Phenol Red media + 10% heat-inactivated FBS + 1% Pen/Strep supplemented media) per well into Greiner 1536-well white/solid bottom high base, TC-treated plates. 2. Compounds. Library compounds and controls added at 23nL per well, transferred by Pin Tool. 3. Incubation. Incubate plates at 37C, 5% CO2, 95% RH for 24 h. 4. Reagent. Add 3uL CellTiter-Glo per well of Greiner 1536-well plates. 5. Incubation. Incubate plates at room temperature for 15 min., protect from light. 6. Detector. FLuc luminescence measured using CCD-based camera (Viewlux). NOTES (numbers refer to Sequence numbers above; values are from representative experiments) 6. Luminescence Read: Clear filter; Exposure = 1 sec, Gain = High, Speed = Slow, Binning = 2X REFERENCES: 1. Inglese J, Shamu CE and Guy RK, Reporting data from high throughput screening of small molecule libraries, Nature Chemical Biology, 2007, 3(8): 438-441. doi.org/10.1038/nchembio0807-438 2. Yasgar A, Shinn P, Jadhav A, Auld DS, Michael S, Zheng W, Austin CP, Inglese J and Simeonov A, Compound Management for Quantitative High-Throughput Screening. J. Assoc. Lab. Auto., 2008, 13: 79-89. doi: 10.1016/j.jala.2007.12.004
For orientation: In qHTS, concentration-response curves come from the screen itself.
As to `Cc1ccc(CSc2oc(-c3cccs3)nc2S(=O)(=O)c2ccc(C)cc2)cc1`, the “activity change, negative = cytotoxicity” value was 17.9%. Then `COc1ccc(NC(=O)c2sc3nc(-c4cc5cccc(OC)c5oc4=O)[nH]c(=O)c3c2C)cc1`, with 6.82%.

Regarding `Cc1c(Cl)cccc1NC(=O)C(=O)NCCc1csc2nc(-c3ccccc3F)nn12`, the “activity change, negative = cytotoxicity” value is -22.5%.

As to `O=c1cc(CSc2ncn[nH]2)[nH]c2ccc(F)cc12`, the “activity change, negative = cytotoxicity” value is 0.415%. `O=C(NCCc1ccc(Cl)cc1)c1ccc2c(c1)N(Cc1ccc(F)cc1)C(=O)CS2`: the “activity change, negative = cytotoxicity” value was -25.4%. For the molecule `CN(C(=O)CSc1nnc(NC(=O)Nc2ccccc2)s1)c1ccccc1`, the “activity change, negative = cytotoxicity” value was -10%. Under `O=C(CN1CCN(Cc2ccc(Cl)cc2)C1=O)NCc1ccc(F)cc1` stands 1.11%; under `Cc1ccccc1NC(=O)Cn1c(=O)n(CC2CCC(C(=O)NCCc3ccccc3)CC2)c(=O)c2ccccc21` (configuration not stated), 16.1%; under `Cc1cc(F)ccc1NS(=O)(=O)c1ccc(-n2cccn2)cc1`, -14.3%. Regarding `CCOc1ccc(-c2cc3nc(C4CCN(C(=O)OC(C)(C)C)CC4)c(C(=O)Nc4ccc(C(=O)OC)cc4)cn3n2)cc1`, the “activity change, negative = cytotoxicity” value is 4%.

On to `COc1ccc(-n2c(SC)nc3sc4c(c3c2=O)CCN(C(C)=O)C4)cc1`, for which the “activity change, negative = cytotoxicity” value was 2.85%.

For `COc1ccc(Cl)cc1NC(=O)c1sc2nc3c(cc2c1N)CN(C)CC3`, the “activity change, negative = cytotoxicity” value is 19.1%.

As to `COc1c(Cl)cc(Cl)cc1C(=O)Nc1cccc2cccnc12`, the “activity change, negative = cytotoxicity” value was 3.69%. For the molecule `COc1ccc(Cl)cc1NC(=O)CCn1c(=O)c2cccn2c2ccccc21`, the “activity change, negative = cytotoxicity” value is 8.71%.

Take `CC(=O)Nc1cccc(NC(=O)CSc2nccn2Cc2ccc3c(c2)OCO3)c1`: the “activity change, negative = cytotoxicity” value is 5.54%.

On to `Cc1ccc(CN2CCc3nc(N4CCN(C)CC4)ncc3C2)cc1`, for which the “activity change, negative = cytotoxicity” value is 1.27%. In the case of `CNC(=O)CN1C(=O)c2cccnc2Sc2ccccc21`, the “activity change, negative = cytotoxicity” value is 0.0311%. `COc1cc(OC)c(NC(=O)c2cc(S(=O)(=O)N3CCCC3)cn2C)cc1Cl`: the “activity change, negative = cytotoxicity” value is 1.12%. Under `CCc1nn(CC(=O)N2CCN(c3ccc(Cl)cc3)CC2)c(=O)c2cc3occc3n12` stands 1.57%; under `Cc1cccc(NC(=O)CSc2nc3c([nH]c4ccccc43)c(=O)n2-c2cc(C)cc(C)c2)c1`, 7.62%. For the molecule `Cc1ccccc1NC(=O)Cn1c(=O)n(Cc2ccco2)c(=O)c2ccc(C(=O)NC3CCCC3)cc21`, the “activity change, negative = cytotoxicity” value is 7.6%. Then `Cc1ccc(C)c(NC(=O)CSC2=Nc3ccccc3N=C(c3ccc(F)cc3)C2)c1`, with -2.61%. Then `CCOC(=O)c1ccc(NC(=O)Cn2cc(S(=O)(=O)Cc3ccccc3F)c3ccccc32)cc1`, with 12.9%; and `COc1ccc(C2NC(=O)N(C)C3=C2C(=O)N(c2ccc(C(=O)O)cc2)C3)cc1` (configuration not stated), with 8.03%. For `CCOC(=O)C1CCN(c2csc3ccc(C)cc3c2=O)CC1`, the “activity change, negative = cytotoxicity” value is 3.59%. Then `COc1cc(C(=O)NCC(c2ccc(Cl)cc2)N2CCOCC2)cc(OC)c1OC` (configuration not stated), with 0.597%. Regarding `COc1ccc(OC)c(CNC(=O)CN2C(=O)CCn3nc(-c4cn(C)c5ccccc45)cc32)c1`, the “activity change, negative = cytotoxicity” value is 2.98%. In the case of `COc1ccc(CCNC(=O)CCCn2c(=O)c3ccccc3n(Cc3ccc(C)cc3)c2=O)cc1OC`, the “activity change, negative = cytotoxicity” value is 15.9%. Then `Cc1ccc(C)c(N2CCN(C(=O)Cn3ncc4c(=O)oc5ccc(C)cc5c43)CC2)c1`, with 4.69%. Then `COc1ccccc1C(=O)Nc1c(C(=O)Nc2ccc(C)cc2)oc2ccccc12`, with 8.02%; and `CC1CCCCN1CC(=O)N1CCCc2c1c(=O)oc1ccc(OCc3ccccc3)cc21` (configuration not stated), with 0.438%. Consider `CC(C)(C)c1ccc(S(=O)(=O)N2CCN(C(=O)c3cc(-c4ccc(Br)cc4)n[nH]3)CC2)cc1`, for which the “activity change, negative = cytotoxicity” value was 2.31%.

For the molecule `O=C(NCCCO)C(=O)Nc1c2c(nn1-c1ccc(F)cc1)CSC2`, the “activity change, negative = cytotoxicity” value is -15.3%. Consider `CCC(=O)N1CCc2cc(S(=O)(=O)NC(C(=O)Nc3ccc(C(C)=O)cc3)C(C)C)ccc21` (configuration not stated), for which the “activity change, negative = cytotoxicity” value is 1.35%. With `CSc1oc(-c2cccs2)nc1S(=O)(=O)c1ccc(Br)cc1`, the “activity change, negative = cytotoxicity” value was -0.0965%. Regarding `COc1ccc(CCNc2nc3c(-c4cccc(F)c4)nnn3c3ccccc23)cc1OC`, the “activity change, negative = cytotoxicity” value was -1.72%. Take `Cc1ccc(NC(=O)c2oc3ccccc3c2NC(=O)Cc2cccs2)cc1`: the “activity change, negative = cytotoxicity” value is 10.9%.

As to `CCN(Cc1ccccc1)S(=O)(=O)c1ccc2c(c1)CCCN2C(C)=O`, the “activity change, negative = cytotoxicity” value is -7.49%. For `Cc1ccc2nc(COc3ccccc3NC(=O)Nc3ccc(F)c(Cl)c3)cc(=O)n2c1`, the “activity change, negative = cytotoxicity” value is -13.1%. As to `COc1ccc(N2CCN(c3nc(-c4ccccc4F)nc4ccccc34)CC2)cc1`, the “activity change, negative = cytotoxicity” value is -1.56%. Take `COc1cc(OC)cc(C(=O)Nc2c(C(=O)Nc3ccc(F)cc3)oc3ccccc23)c1`: the “activity change, negative = cytotoxicity” value is -0.156%. For `Cc1ccccc1C(=O)Nc1cc(C)c(O)c(-c2nc3ccccc3o2)c1`, the “activity change, negative = cytotoxicity” value was 17%. Then `CCCCN(CC)CCCNC(=O)c1nn(C)c2c1CSc1ccccc1-2`, with -3.98%; and `COc1cccc(N2CCN(S(=O)(=O)c3ccc4c(c3)CCCN4C(C)=O)CC2)c1`, with -1.03%.

Consider `Cc1c(Cl)cccc1NC(=O)CCS(=O)(=O)c1ccc2c(c1)oc(=O)n2C`, for which the “activity change, negative = cytotoxicity” value was -29%. As to `COc1ccc(NC(=O)CN2C(=O)COc3ccc(S(=O)(=O)N4CCOCC4)cc32)cc1`, the “activity change, negative = cytotoxicity” value is 19.3%. As for `COc1cn(CC(=O)Nc2cccc(C)c2C)c(CN2CCCCC2)cc1=O`, the “activity change, negative = cytotoxicity” value is -2.31%.
